Broadly, the inhibition is the relative decrease from the control value, in per cent.

Assay [1] in a line: yeast 75Q aggregation reduction – 75Q-TubU reporter (AID 1593). The note with it: Yeast 75Q polyglutamine aggregation reporter.
A short description of assay [2]: blockers of cytochrome c efflux from mitochondria – biochemical, purified mitochondria (AID 1603).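 Further: mouse liver mitochondria challenged with calcium chloride; signal normalized to the plate average as 100%.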 The note with it: stronger effect = lower value.
Assay [3] is described as follows: polyglutamine aggregate formation blockers (AID 1604). Particulars: polyglutamine-induced protein aggregation inhibition assay; stronger effect = higher value; tested at 2.5 µM.
A short description of assay [4]: Wnt pathway potentiators raising nuclear beta-catenin – imaging, WNT3A-conditioned medium, mouse C2C12, NPC library, primary screen (AID 1117326; in the data active means nuclear beta-catenin stimulation mostly above about 4.2%, no sharp cut-off; inactive means mostly below about 10%). Particulars: stronger effect = higher value.
Assay [5] can be described thus: stimulators of insulin release from INS-1E, primary screen, cell-based, 5 mM glucose, NPC library (AID 1117329;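 active means compound raises insulin release from rat beta cells at 5 mM glucose, no numeric limit stated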). Particulars: rat INS-1E insulin secretion, at 10 µM, stronger effect = higher value.
Assay [6] in a line: growth inhibition of GSK3B-pretreated HCT116 cells – cell-based, CellTiter-Glo, 0.2 to 20 µM (AID 1117336;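 active means compounds lowering colon cancer cell viability after pretreatment blocking the GSK3B kinase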). The note with it: HCT116 viability after GSK3B inhibitor, at 20 µM, stronger effect = higher value. For orientation: Cellular ATP, detected with luciferase, serves as a proxy for viable cell number.
Assay [7] is described as follows: inhibition of endothelial tube formation, primary screen, imaging, VEGF stimulated, CD31 staining, tube area, NPC library (AID 1117340;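 active means compound that reduces growth-factor-driven endothelial tube area in a mixed cell culture, no cutoff stated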). Particulars: VEGF-stimulated ADSC/ECFC co-culture, at 10 µM, stronger effect = higher value.
A short description of assay [8]: GLP1 release stimulators, primary, NCI-H716, NPC library (AID 1117341;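 active means compound raises GLP1 secretion from the human gut endocrine cells, with no numeric limit stated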). Particulars: NCI-H716 cells, at 10 µM, stronger effect = higher value.
A short description of assay [9]: HCT116 colon cancer cell growth inhibition, primary screen, CellTiter-Glo luminescence, NPC library (AID 1117342;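 active means compounds that lower survival of HCT116 colon cancer cells in the luminescence readout, no numeric limit stated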). The note with it: at 20 µM (top of the series).
Assay [10] is described as follows: reduced SW480 viability measured with CellTiter-Glo, NPC library, primary (AID 1117343;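 active means compounds that lower viability of the colon cancer cells in the luminescence readout, with no numeric limit stated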). The note with it: CellTiter-Glo luminescence; at 20 µM (top of the series).
Assay [11] is described as follows: NPC library primary testing for decreased DLD-1 cell viability via CellTiter-Glo (AID 1117346;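 active means compounds that lower survival of DLD-1 colon cancer cells in the luminescence readout, no cutoff given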). Particulars: DLD-1 viability, CellTiter-Glo luminescence; at 20 µM (top of the series).
The target of assay [12] is 6-phosphogluconate dehydrogenase, decarboxylating (Homo sapiens) (UniProt P52209). Briefly: inhibition of human phosphogluconate dehydrogenase – biochemical, recombinant enzyme, NADPH absorbance, primary screen (AID 1159550;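 active means at least 20% inhibition of 6-phosphogluconate dehydrogenase activity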). The note with it: recombinant 6PGD, NADPH absorbance 341 nm; at 10 µM; stronger effect = higher value.
Chain of 6-phosphogluconate dehydrogenase, decarboxylating (Homo sapiens) (P52209 whole entry, looked up): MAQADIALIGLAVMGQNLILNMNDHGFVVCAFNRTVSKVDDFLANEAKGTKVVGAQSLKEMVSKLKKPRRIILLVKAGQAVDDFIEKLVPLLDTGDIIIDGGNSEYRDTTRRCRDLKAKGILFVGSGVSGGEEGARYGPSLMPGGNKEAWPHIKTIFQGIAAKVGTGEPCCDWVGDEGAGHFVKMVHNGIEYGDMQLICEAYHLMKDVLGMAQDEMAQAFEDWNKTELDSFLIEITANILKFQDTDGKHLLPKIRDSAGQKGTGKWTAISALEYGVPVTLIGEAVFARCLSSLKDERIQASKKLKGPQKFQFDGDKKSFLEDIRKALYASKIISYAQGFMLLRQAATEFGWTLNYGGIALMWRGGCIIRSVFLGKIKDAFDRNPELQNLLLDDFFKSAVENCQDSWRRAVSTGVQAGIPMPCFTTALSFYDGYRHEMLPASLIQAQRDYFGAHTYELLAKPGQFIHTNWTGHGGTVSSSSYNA
Assay [13] is described as follows: EMT-state selective cytotoxicity in co-culture – imaging, PC-3E GFP, TEM4-18 mCherry, primary screen (AID 1345086;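 active means compounds killing one labelled cell type while sparing the other, by normalised counts and ratio limits, not self-fluorescent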;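 on all read-outs here: cells exposed to compound for 72 h before imaging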;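 on red/green cell ratio (normalised): normalised mesenchymal count divided by normalised epithelial count so high means epithelial killing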). The note with it: PC-3E GFP / TEM4-18 mCherry co-culture, imaging cell counts, at 1 µM; for red/green cell ratio (normalised): actives lie on both sides.
Assay [14] has as its system Aerobactin synthetase IucA (Klebsiella pneumoniae hvKP1). The assay can be described thus: IucA enzyme inhibition, primary screen, biochemical, Spectrum library (AID 1346200; call rule not given here;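 further: 100% = wells without compound and 0% = wells lacking enzyme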). Particulars: malachite green pyrophosphate, A620, at 8 µM, stronger effect = lower value.
A short description of assay [15]: viability loss with induced miR-34 in A549 – imaging, A549 dox-inducible miR-34, nuclei and caspase counts, primary screen (AID 1347080). The note with it: A549 miR-34 inducible, Hoechst nuclei count, 48 h; measured here: total cells without miR-34 induction.
The nature of assay [16]: MELAS cybrid and Rieske KO viability enhancers – cell-based, MELAS cybrids, Rieske KO mouse fibroblasts, CellTiter-Glo, primary screen (AID 1508586;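 active means mean z-score across replicates of 1.96 or higher in either the MELAS or the Rieske mutant cell line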;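 further: z relative to plate mean and SD of compound and empty wells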). Particulars: low glucose.
Assay [17] concerns the target NAD(+) hydrolase SARM1 (Homo sapiens) (UniProt Q6SZW1). Briefly: blocking NAD cleavage by SARM1 SAM-TIR – cell lysate, NAD-Glo luminescence (AID 1508614;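 active means compound whose remaining NAD level is above about 45 nM, limit read from the data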). Particulars: SAM-TIR HEK293T lysate NADase, at 1 µM, stronger effect = higher value.
Assay [18] has as its target Mitogen-activated protein kinase 7 (Homo sapiens) (UniProt Q13164). The assay can be described thus: Gal4-ERK5 driven luciferase induction – cell-based, HTS, primary screen (AID 1508626;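 active means luciferase signal above three times the same-plate solvent-only control wells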;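 further: luciferase driven by Gal4-ERK5 fusion binding five Gal4 sites before minimal TATA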). Particulars: HeLa Gal4-ERK5 transactivation, 18 h, at 5 µM, stronger effect = higher value.
Assay [19] in a line: galactose survival enhancers in mitochondrial complex I cybrids – cell-based, galactose medium, ATP luminescence, primary screen (AID 1645843).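 Further: positive z means more ATP and so rescue of galactose-driven cybrid death.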 The note with it: complex I mutant cybrid cells, 72 h, stronger effect = higher value.
Where [20] appears, read: measured here: epithelial PC-3E GFP cell survival.
Setting [21] is: measured here: mesenchymal TEM4-18 mCherry cell survival.
Setting [22] is: MELAS cybrid survival, CellTiter-Glo 48 h, stronger effect = higher value.
[23] abbreviates: Rieske KO mouse fibroblast survival, CellTiter-Glo 72 h.

Where “and” joins values, the source holds several entries; their conditions need not be identical. Equal entries are not always repeated. Some compounds were tested as several samples or in several runs, with calls that do not always agree. Calls of active or inactive are those of the source.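 How the source made its calls, unless noted: active means z-score of at least 1.8 in each of two replicates, scored against plate mean and spread of sample wells; inactive means the rest.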

Chain of NAD(+) hydrolase SARM1 (Homo sapiens) (Q6SZW1 whole entry, looked up, the tested form may be a part): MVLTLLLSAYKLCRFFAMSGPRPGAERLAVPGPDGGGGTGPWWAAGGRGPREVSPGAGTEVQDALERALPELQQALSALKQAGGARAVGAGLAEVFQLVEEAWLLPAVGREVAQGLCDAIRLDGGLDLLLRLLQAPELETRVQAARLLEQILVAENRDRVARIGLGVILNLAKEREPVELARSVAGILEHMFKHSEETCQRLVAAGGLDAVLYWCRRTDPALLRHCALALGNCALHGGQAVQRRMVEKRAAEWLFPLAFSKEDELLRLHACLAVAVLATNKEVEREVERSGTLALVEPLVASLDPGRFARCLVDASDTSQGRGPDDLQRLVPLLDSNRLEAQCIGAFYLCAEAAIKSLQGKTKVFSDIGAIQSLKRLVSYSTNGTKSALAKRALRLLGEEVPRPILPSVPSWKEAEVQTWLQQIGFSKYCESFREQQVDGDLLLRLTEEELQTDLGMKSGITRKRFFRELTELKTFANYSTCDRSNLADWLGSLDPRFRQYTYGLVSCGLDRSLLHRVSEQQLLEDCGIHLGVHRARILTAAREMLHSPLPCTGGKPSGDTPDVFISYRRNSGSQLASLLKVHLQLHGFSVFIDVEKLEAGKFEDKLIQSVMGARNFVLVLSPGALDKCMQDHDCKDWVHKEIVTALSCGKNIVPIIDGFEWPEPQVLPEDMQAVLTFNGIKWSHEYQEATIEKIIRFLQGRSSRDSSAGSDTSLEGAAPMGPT
Chain of Mitogen-activated protein kinase 7 (Homo sapiens) (Q13164 whole entry, looked up, the tested form may be a part): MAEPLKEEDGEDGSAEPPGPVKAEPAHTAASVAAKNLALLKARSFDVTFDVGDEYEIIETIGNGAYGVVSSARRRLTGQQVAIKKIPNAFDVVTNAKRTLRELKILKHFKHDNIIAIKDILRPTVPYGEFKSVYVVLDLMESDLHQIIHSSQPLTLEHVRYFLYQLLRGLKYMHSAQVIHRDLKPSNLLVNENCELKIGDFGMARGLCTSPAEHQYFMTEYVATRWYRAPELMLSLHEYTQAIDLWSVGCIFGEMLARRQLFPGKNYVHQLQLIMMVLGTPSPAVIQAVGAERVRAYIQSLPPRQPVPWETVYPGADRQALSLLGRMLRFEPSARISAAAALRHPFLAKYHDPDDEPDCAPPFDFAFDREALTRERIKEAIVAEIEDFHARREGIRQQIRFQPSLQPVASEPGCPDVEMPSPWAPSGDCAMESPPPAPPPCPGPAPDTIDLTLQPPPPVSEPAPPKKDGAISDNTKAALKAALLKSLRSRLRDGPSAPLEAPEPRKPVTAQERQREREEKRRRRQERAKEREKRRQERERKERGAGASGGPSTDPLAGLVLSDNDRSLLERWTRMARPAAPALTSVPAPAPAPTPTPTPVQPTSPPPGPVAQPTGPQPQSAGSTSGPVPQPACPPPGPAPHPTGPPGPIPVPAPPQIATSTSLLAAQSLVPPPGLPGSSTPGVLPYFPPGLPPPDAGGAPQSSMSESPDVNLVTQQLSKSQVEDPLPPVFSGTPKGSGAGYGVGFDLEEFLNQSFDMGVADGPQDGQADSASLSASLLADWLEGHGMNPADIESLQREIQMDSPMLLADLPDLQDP

For `CN(C)[C@@H]1C(=O)C(C(N)=O)=C(O)[C@@]2(O)C(=O)C3=C(O)c4c(O)cccc4[C@@](C)(O)[C@H]3C[C@@H]12`, in assay [1], the score was determined as 0.85. In addition, in [2], the cytochrome c release ratio was 2.45. Also, the inhibition of aggregation in [3] worked out at 47.2%. Moreover, the nuclear beta-catenin stimulation in assay [4] (at 10 µM) was 1% (inactive); in assay [4] (stimulation, at 2 µM), 1.9%. Further, the insulin secretion stimulation in [5] is 2.5% (inactive). In addition, the viability decrease in assay [6] was -202% (inactive). The tube area decrease in [7] was 9.8% (inactive). Also, the GLP1 secretion stimulation in [8] is -2.8% (inactive). For the same compound, the inhibition of viability in assay [9] is 12.1% (inactive). Besides, the viability decrease (inhibition) in assay [10] was 43.4% (inactive); in [11], 73.3% (active). Besides, the inhibition in [12] was -5.09% (inactive). Besides, the red/green cell ratio (normalised) in [13] is 0.98 (inactive) and 1.18 (inactive). Also, the normalised cell number was 0.93 and 1.05 in assay [13] (setting [20]); 0.91 and 1.24 in [13] (setting [21]). Besides, the activity remaining in [14] was 92.7% (inactive). Moreover, in assay [15], the cell count is 7550 and 8910 and 10100. The z-score was 4.37 (active) and -3.68 (inactive) and 0.0486 in [16] (setting [22]); 0.792 and -3.53 and 2.26 in assay [16] (setting [23]); 2.65 (active) in assay [19]. For the same compound, the remaining NAD in assay [17] is 10 nM (inactive). Further, the luciferase signal in assay [18] is 324 AU (active).
Take `CCOC(=O)NC(O)C(Cl)(Cl)Cl` (stereo unspecified): the nuclear beta-catenin stimulation is -0.2% (inactive) in assay [4] (at 10 µM) and 2.2% in assay [4] (stimulation, at 2 µM). The insulin secretion stimulation in [5] was 0.3% (inactive). In addition, the viability decrease in [6] is -4.2% (inactive). In addition, in assay [7], the tube area decrease was -20.4% (inactive). Besides, the GLP1 secretion stimulation in assay [8] is 0.8% (inactive). The inhibition of viability in [9] is -2.5% (inactive). Besides, the viability decrease (inhibition) in assay [10] was 16.2% (inactive); in [11] it was 4.55% (inactive).
In assay [1], `O=C(CCCN1CCC2(CC1)C(=O)NCN2c1ccccc1)c1ccc(F)cc1` returned a score of 1.06. Also, the cytochrome c release ratio in assay [2] turned out to be 1.21. In assay [3], this compound returned an inhibition of aggregation of 87%. Also, the nuclear beta-catenin stimulation is 0.4% (inactive) in [4] (at 10 µM) and 5.7% in [4] (stimulation, at 2 µM). The insulin secretion stimulation in assay [5] was 1.8% (inactive). In addition, the viability decrease in assay [6] was 51.6% (active). The tube area decrease in assay [7] was -3.9% (inactive). Besides, the GLP1 secretion stimulation in assay [8] was 8% (inactive). Also, in assay [9], the inhibition of viability is 60.5% (active). Besides, the results for the viability decrease (inhibition) in [10] and in [11] were 95.2% (active) and 83.7% (active), respectively. The inhibition in assay [12] is -2.11% (inactive). The red/green cell ratio (normalised) in assay [13] was 1.18 (inactive). Further, the normalised cell number came to 0.93 in [13] (setting [20]) and 1.1 in [13] (setting [21]). The activity remaining in assay [14] was 110% (inactive). The z-score is 0.0809 (inactive) and 0.865 (inactive) in assay [16] (setting [22]); -0.502 and 0.666 in assay [16] (setting [23]); -1.13 (inactive) and 1.23 (inactive) and -1.53 (inactive) in assay [19]. The remaining NAD in assay [17] was 10 nM (inactive). Also, the luciferase signal in [18] is 60 AU (inactive).
On to `O=C(O)CCCc1ccc(N(CCCl)CCCl)cc1`, for which, in assay [1], the score is -0.24. In addition, the cytochrome c release ratio in assay [2] came out at 1.24. In [3], this compound yielded an inhibition of aggregation of 81.4%. Besides, the nuclear beta-catenin stimulation in assay [4] (at 10 µM) was 3.6% (inactive); in [4] (stimulation, at 2 µM) it was -1.1%. Further, in assay [5], the insulin secretion stimulation is -0.1% (inactive). Further, in assay [6], the viability decrease was 49.8% (inactive). In assay [7], the tube area decrease was 87% (active). Besides, the GLP1 secretion stimulation in assay [8] is -0.8% (inactive). Moreover, the inhibition of viability in [9] was 8.83% (inactive). Also, the viability decrease (inhibition) is 3.9% (inactive) in assay [10] and 2.6% (inactive) in [11]. For the same compound, the inhibition in [12] was -1.4% (inactive). In assay [13], the red/green cell ratio (normalised) was 0.75 (inactive). Further, the values for the normalised cell number in assay [13] (setting [20]) and in assay [13] (setting [21]) were 1.2 and 0.9, respectively. Also, the activity remaining in assay [14] is 115% (inactive). Further, the z-score in assay [16] (setting [22]) was -0.116 (inactive) and 0.451 (inactive); in assay [16] (setting [23]), -0.284 and -0.412; in assay [19] it was -0.065 (inactive) and 0.565 (inactive). Moreover, the remaining NAD in assay [17] was 10 nM (inactive). For the same compound, the luciferase signal in assay [18] was 144 AU (inactive).
